Screening results as filed in PubChem BioAssay.
The sample as a whole holds a higher share of hits than the screen did.
JMJD2E inh – JMJD2E (human) inhibition. B2RXH2. JMJD2E catalytic domain, FDH-coupled NADH fluorescence (FDH is formaldehyde dehydrogenase). Potency, µM (highest dose often 57.1 µM), inactives show at the top dose activity change, negative = inhibition, usual class: inhibitors. 230,000 compounds, 1.6% hits. AID 2147; active = well fitted inhibition curve with a large enough effect, not every such curve was filed as active; inconclusive = small, poorly fitted or top-dose-only effect, or another doubt; inactive = no such curve, though single readings can be large or run the other way;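 note: 0% = wells with enzyme and -100% = buffer wells without enzyme; nearly all actives have a fitted effect of over 50% in size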
GCN5L2 inh – blocks human GCN5L2 histone acetyltransferase | GCN5L2 HAT assay, ThioGlo1 CoA-SH fluorescence | Potency, µM (highest dose often 58.9 µM), inactives show at the highest dose activity change, negative = inhibition, most hits filed as inhibitors | 390,000 compounds, 0.21% hits | Q92830
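ThioGlo1-coupled HAT assay: 20nM GCN5L2, 70uM acetyl-CoA, 75uM H3(1-25) peptide, pH 7.5. Fluorescence read at 340/540nm at start and after 20 min at room temperature.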
BLM inh – Bloom syndrome helicase (human) inhibition; recombinant BLM DNA unwinding, fluorescence dequenching; Potency, µM (top dose mostly 56.1 µM), for the others: top-dose activity change, negative = inhibition, usual class: inhibitors; 350,000 compounds, 0.2% hits; AID 2528;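 note: plate controls were vehicle for no effect and no enzyme for full effect; nearly all actives have a fitted effect of over 35% in size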
L3MBTL1 inh – inhibitors of human L3MBTL1 | Q9Y468 | AlphaScreen L3MBTL1–H3K9me1 peptide binding | Potency, µM (series often up to 57.1 µM), for inactives: at the highest dose activity, negative = inhibition, actives largely listed as inhibitors | 230,000 compounds, 0.66% hits | AID 485360; note: nearly all actives have a fitted effect of over 60% in size
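L3MBTL1 (50 nM) pre-complexed 30 min with biotinylated H3(1-15)K9me1 peptide (75 nM), then compounds added for 30 min at room temperature; AlphaScreen streptavidin donor/nickel chelate acceptor beads (10 ug/mL final) read after 30 min dark incubation.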
RECQ1 inh – RECQ1 (human) helicase inhibition; P46063; RECQ1 DNA unwinding, red fluorescence kinetic read; Potency, µM (series often up to 57.3 µM), inactives show top-dose activity, negative = inhibition, actives largely listed as inhibitors; 240,000 compounds, 0.54% hits; AID 2549;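 note: plate controls were vehicle for no effect and no enzyme for full effect; nearly all actives have a fitted effect of over 30% in size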
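50 nM RECQ1T1 preincubated 15 min with compound in Tris pH 8.0 buffer with MgCl2, DTT, Tween-20 and 2.5 ug/ml poly(dI-dC); started with 200 nM TAMRA/BHQ-2 forked duplex and 2 mM ATP. Unwinding read as fluorescence (525/598 nm), two reads 2 h apart.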
APEX1 inh – inhibitors of human APE1 endonuclease. 350,000 compounds, 0.35% hits. Potency, µM (top dose mostly 65.8 µM), inactives show at the top dose activity change, negative = inhibition, actives largely listed as inhibitors. AID 2517. recombinant APE1, TAMRA/BHQ-2 abasic DNA cleavage fluorescence;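 note: plate controls were vehicle for no effect and reference inhibitor for full effect; nearly all actives have a fitted effect of over 55% in size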
Target sequence (P27695 whole entry, looked up): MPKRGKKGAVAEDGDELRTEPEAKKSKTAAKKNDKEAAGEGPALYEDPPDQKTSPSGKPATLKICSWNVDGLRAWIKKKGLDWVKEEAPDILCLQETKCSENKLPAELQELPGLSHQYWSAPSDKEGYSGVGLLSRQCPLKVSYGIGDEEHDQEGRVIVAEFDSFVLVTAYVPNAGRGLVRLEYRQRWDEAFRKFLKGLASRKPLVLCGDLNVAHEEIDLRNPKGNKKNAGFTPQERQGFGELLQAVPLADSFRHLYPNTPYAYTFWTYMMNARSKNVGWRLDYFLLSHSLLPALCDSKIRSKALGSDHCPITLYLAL
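Endonuclease cleavage of a quenched abasic-site DNA duplex (50 nM) by APE1 (0.75 nM) was tracked by TAMRA dequenching. Compounds were preincubated with enzyme 15 min at room temperature; data normalized to buffer-only and DMSO wells plus NSC13755 control.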
The depositor's hits bear a star; [ ] = dose if it differs, or a comment. Unless noted, calls come from the whole dose curve; as a rule, active = well fitted curve in the direction sought with a large enough effect; inconclusive = small, poorly fitted or top-dose-only effect, or another doubt; inactive = no such curve, though single readings can be large; an effect the other way counts as inactive or inconclusive. Unless noted, % is set by controls: 0 for no effect and ±100 for the full control effect; potency is the fitted concentration of half-maximal effect.

What do the screens show for `COCCCNC(=S)N/N=C/c1ccc(O)cc1O`?
JMJD2E inh: 18µM*; GCN5L2 inh: -5%; BLM inh: -7%; L3MBTL1 inh: inconclusive; RECQ1 inh: -6%; APEX1 inh: 0%

What do the screens show for `C(=N\Nc1nc2ccccc2[nH]1)/c1ccccn1`?
JMJD2E inh: -11%; GCN5L2 inh: -5%; BLM inh: -7%; RECQ1 inh: -5%; APEX1 inh: 4%

What do the screens show for `Cn1c(=O)c(N)c2c3c(c(Br)ccc31)C(=O)c1ccccc1-2`?
JMJD2E inh: 25µM*; GCN5L2 inh: -17%; BLM inh: -6%; L3MBTL1 inh: -27%; RECQ1 inh: 4%; APEX1 inh: 0%

How did Oc1cc(-c2ccncc2)cc2cccnc12 do in these assays?
GCN5L2 inh: -10%; L3MBTL1 inh: 7.1µM*; APEX1 inh: 15%

How did Cc1ccc(S(=O)(=O)NC2=NCN(CCOC(=O)c3ccc([N+](=O)[O-])cc3)CN2)cc1 do in these assays?
JMJD2E inh: 3%; GCN5L2 inh: -4%; BLM inh: 3%; RECQ1 inh: -3%; APEX1 inh: 6%

What do the screens show for `Cc1[nH]c2ccccc2c1/C=N/Nc1ccccn1`?
JMJD2E inh: 25µM*; GCN5L2 inh: -12%; BLM inh: -11%; L3MBTL1 inh: inconclusive; RECQ1 inh: -12%; APEX1 inh: -1%

What do the screens show for `CNc1oc(-c2cccc(Br)c2)nc1C#N`?
APEX1 inh: 25%

What do the screens show for `O=c1c(O)c(-c2ccc(O)c(O)c2)oc2c(OC[C@@H]3O[C@@H](O)[C@@H](O)[C@H](O)[C@H]3O)c(O)cc(O)c12`?
JMJD2E inh: 5µM*; BLM inh: 1%; RECQ1 inh: -12%; APEX1 inh: 2.5µM*

How did COc1ccc(OC)c(C2CC(=O)N3CN(c4cccc(Cl)c4C)CSC3=C2C#N)c1 (centres undefined) do in these assays?
JMJD2E inh: inconclusive; GCN5L2 inh: 25µM*; BLM inh: -6%; RECQ1 inh: -5%; APEX1 inh: 1%

Results for N#Cc1c(N)oc(-c2ccco2)c1-c1ccco1 ?
JMJD2E inh: 1.6µM*; GCN5L2 inh: -8%; BLM inh: -5%; L3MBTL1 inh: -19%; RECQ1 inh: inactive; APEX1 inh: inconclusive

How did O=[N+]([O-])c1cc(CN2CCOCC2)c2cccnc2c1O do in these assays?
JMJD2E inh: 4%; GCN5L2 inh: inconclusive; BLM inh: 0%; L3MBTL1 inh: 1.3µM*; RECQ1 inh: -8%; APEX1 inh: 5%

What do the screens show for `CCc1nnc(N/N=C/c2cc(Br)c(O)cc2O)n1N`?
GCN5L2 inh: -3%; BLM inh: -4%; L3MBTL1 inh: -10%; APEX1 inh: 2%

Results for COc1ccc2nc(S(=O)Cc3ncc(C)c(OC)c3C)[nH]c2c1 (centres undefined) ?
JMJD2E inh: 25µM*; GCN5L2 inh: inconclusive; BLM inh: -4%; L3MBTL1 inh: -13%; RECQ1 inh: 1%; APEX1 inh: -4%

What do the screens show for `Cc1ccc2c(c1)/C(=C/c1ccc(F)cc1)C(=O)N2`?
GCN5L2 inh: -6%; BLM inh: -14%; APEX1 inh: 4%

How did CC[Si](CC)(CC)O[C@H]([C@@H](C)COCOC)[C@@H](C)COCc1ccc(OC)cc1 do in these assays?
BLM inh: 3%; RECQ1 inh: inactive; APEX1 inh: 0%

Results for O=c1oc2ccccc2c(O)c1Cc1cc(Cl)c2cccnc2c1O ?
JMJD2E inh: 5µM*; GCN5L2 inh: -9%; BLM inh: -10%; L3MBTL1 inh: 56%; RECQ1 inh: -10%; APEX1 inh: 10%
